This is a sample that favours compounds with a hit; in the whole collection about 11% have one here.
OTUD3 inh – inhibitors of human OTUD3 deubiquitinase; purified OTUD3, Ub-rhodamine fluorescence, 2 h; inhibition, % at 25 µM; OTU domain-containing protein 3 (Homo sapiens), Q5T2D3; 0.7% of 47,000 active
USP30 block – inhibitors of human USP30 deubiquitinase | purified USP30, Ub-rhodamine cleavage fluorescence | 5.3% of 47,000 active | inhibition, % at 25 µM
USP17 block – inhibitors of human USP17 deubiquitinase. Ubiquitin carboxyl-terminal hydrolase 17-like protein 5 (Homo sapiens), A8MUK1. purified USP17, Ub-rhodamine cleavage fluorescence, 3 h. inhibition, % at 50 µM. 6.5% of 47,000 active. AID 1645855, 2021
Target sequence (A8MUK1 whole entry, looked up): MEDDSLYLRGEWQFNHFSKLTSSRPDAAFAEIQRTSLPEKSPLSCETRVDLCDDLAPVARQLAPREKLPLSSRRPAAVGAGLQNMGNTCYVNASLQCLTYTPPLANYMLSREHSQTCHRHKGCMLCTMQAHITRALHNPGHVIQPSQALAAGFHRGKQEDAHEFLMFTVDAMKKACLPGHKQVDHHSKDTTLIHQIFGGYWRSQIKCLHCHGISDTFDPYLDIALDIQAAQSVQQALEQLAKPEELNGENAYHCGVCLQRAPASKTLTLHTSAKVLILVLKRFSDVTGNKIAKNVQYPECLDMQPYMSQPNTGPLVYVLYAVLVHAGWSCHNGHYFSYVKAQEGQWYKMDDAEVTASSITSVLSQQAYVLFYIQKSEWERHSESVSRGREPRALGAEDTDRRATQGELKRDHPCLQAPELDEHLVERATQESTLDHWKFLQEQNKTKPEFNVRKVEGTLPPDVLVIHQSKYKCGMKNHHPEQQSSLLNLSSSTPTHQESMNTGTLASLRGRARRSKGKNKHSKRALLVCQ
USP28 inh – inhibitors of human USP28 deubiquitinase; Ubiquitin carboxyl-terminal hydrolase 28 (Homo sapiens), Q96RU2; purified USP28, Ub-rhodamine cleavage fluorescence, 30 min; inhibition, % at 25 µM; 3% of 47,000 active
* marks the source's active call; other numbers are inactive results; i = inactive; . = no result given. No stated cut-off is given here; in the data, active means inhibition above about 30%; inactive means the rest.

SMILES	OTUD3 inh	USP30 block	USP17 block	USP28 inh
CCc1ccc(NC(=O)COC(=O)Cn2cnc3ccccc32)cc1	1	-1	0	32*
O=C(CCc1nnc2n(Cc3ccccc3)c(=O)c3ccccc3n12)NCc1cccnc1	4	38*	18	9
CCOc1ccccc1C(=O)NCC(=O)OC(C(=O)c1c[nH]c2ccccc12)c1ccccc1 (centres undefined)	-8	-34	54*	-5
CC(=O)Nc1ccc(C(=O)NCc2ccc(C)cc2)c(N2CCCCC2)c1	-11	-20	-15	21
COc1cc(OC)cc(C(=O)Nc2cnc(-c3ccccc3)nc2)c1	23	17	52*	14
CSc1cccc(NC(=O)CCc2nc3cccnc3n2Cc2ccccc2)c1	-12	-44	48*	-15
CC1(C)Cc2c(c(N3CCCC3)nc3sc4c(NCCCN5CCOCC5)ncnc4c23)CO1	-5	-12	-6	0
O=C(CCCCCn1c(=O)[nH]c2ccccc2c1=O)NCc1ccccc1Cl	18	48*	25	19
CCc1nc(CN2CCOC(C)(C(=O)N3CCOCC3)C2)c(C)[nH]1 (centres undefined)	4	30*	7	6
Cc1cccc(C(=O)Nc2nnc(Cc3cn(C)c4ccccc34)s2)c1	0	-62	27	9
Cc1cc(=O)n(CC(=O)NCc2ccc(Cl)cc2)c(N2CCOCC2)n1	9	19	3	8
O=C(CC1C(=O)Nc2nc(-c3ccccc3)nn21)Nc1ccccc1 (centres undefined)	0	-8	2	-9
CCn1cc(C(=O)N2CCn3c(nnc3C3CC3)C2)cn1	8	22	14	7
COc1ccccc1CNC(=O)c1ccccc1OCc1ccc(F)cc1	27	38*	27	29
Cc1nc(C2CCCN2C(=O)c2nccc3ccccc23)nc2c1CCC(=O)N2CC(C)C (centres undefined)	-1	-36	-14	-13
Cc1ccc(-n2nc(C(=O)NCc3ccccn3)cc2-c2cccnc2)cc1	2	3	-5	4
O=C1COC[C@H]([C@H](O)c2ccc(NC(=O)c3ccc(F)cc3)cc2)N1	9	27	29	9
Cc1ccc(CNC(=O)Cn2c(C)cc(-c3nnc(C)o3)c2C)cc1	0	7	30*	5
CC1CCN(CC2CCN(C(=O)Nc3ccc(F)cc3F)CC2)CC1	-2	-4	19	0
Cc1ccc(-n2ncc(C(=O)NCc3cccc(Cl)c3)c2C2CCNCC2)cc1Cl	16	44*	.	24
Cc1scc2nc(C(=O)N3CCCC3)nc(N3CCOCC3)c12	-6	-73	-28	-17
O=C(/C=C/c1ccccc1)N1CCc2[nH]nc(-c3ccc(F)cc3)c2C1	-11	-1	0	-1
CC(C)=CC(=O)NC1=CC(=O)[C@]2(C)[C@@H]3O[C@@H]3[C@H](C)N12	16	9	17	12
Cc1c(C(=O)N2CCC(Cc3ccccc3)CC2)oc2c1C(=O)CCC2	10	33*	18	20
Cn1nccc1CN1CCc2nc3cc(C(C)(C)C)[nH]n3c(=O)c2C1	6	14	-6	2
SMILES	OTUD3 inh	USP30 block	USP17 block	USP28 inh
COc1ccc(-n2c(=O)c3ccc(C(=O)NCCc4ccccc4)cc3n(CC(=O)NCCC3=CCCCC3)c2=O)cc1	29	4	41*	7
O=C(NCCCc1nc2ccccc2n1Cc1c(F)cccc1Cl)c1ccco1	6	11	34*	5
O=C1C(NS(=O)(=O)Cc2cc(F)cc(F)c2)CCN1c1ccccc1 (centres undefined)	1	-13	47*	18
CNc1nc2c(c(=O)n1Cc1ccccc1)CN(C(=O)Nc1ccc(C#N)cc1)CC2	7	24	13	12
COCCCN1CCS(=O)(=O)c2c(Cl)c(F)nc(Oc3ccccc3F)c21	11	-30	88*	19
O=S(=O)(c1ccc(F)cc1)N1CCCC1c1ccnc(Nc2cnccn2)n1 (centres undefined)	12	73*	47*	45*
CC1CCN(S(=O)(=O)c2cc3ccccc3oc2=O)CC1	0	1	-6	-4
Cc1noc(-c2cc(=O)n(CC(=O)Nc3ccc(F)cc3F)c3ccccc23)n1	4	15	19	4
COc1ccccc1NS(=O)(=O)c1cc(NC(=O)CC(=O)c2ccc([N+](=O)[O-])cc2)ccc1C	3	11	.	12

Screens from PubChem.
